# Source: PubChem (several laboratories)
# Cav32 inh = blocks human Cav3.2 T-type calcium channel; 4% of 100,000 active; Cav3.2-expressing cells, Fluo-4 calcium fluorescence FDSS; stronger effect = lower value; B-score at 10 µM; O95180;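 active = single-dose well whose peak fluorescence ratio is a statistical outlier from its plate by either plate-standardised score or position-corrected B-score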
# sEH activator = increases human soluble epoxide hydrolase activity. P34913. purified human sEH enzymatic activity, activator screen. activation, % at 2 µM. 0.04% of 91,000 active. AID 717; in the data active = activation above about 37%
# sEH inhibitor = blocks human soluble epoxide hydrolase activity | recombinant human sEH enzymatic activity assay | inhibition, % at 2 µM | AID 707 | 0.34% of 91,000 active | P34913; in the data active = inhibition above about 80%
# PostGolgi yeast = growth inhibition of a yeast mutant, post-Golgi transport screen. post-Golgi transport phenotypic cell assay. inhibition, % at 10 µM. 0.9% of 98,000 active. AID 739;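 note: yeast cells grown in 1536-well plates; yeast grown about 18 h at 30C before absorbance read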
# PostGolgi ctrl = yeast control strain growth, post-Golgi counter-screen; AID 738; inhibition, % at 10 µM; efflux-deficient yeast background strain, growth absorbance A615, 16 h; 5% of 98,000 active
# An asterisk follows results filed as active; x = not tested or not shown. Hits are enriched below; roughly 7.8% of the tested compounds scored in any of these assays. Cut-off read from the data, not from the text of the source, unless noted: active = inhibition above about 30%; inactive = the rest.
SMILES,Cav32 inh,sEH activator,sEH inhibitor,PostGolgi yeast,PostGolgi ctrl
CSCCC(NC(=O)c1ccccc1)C(=O)NCc1ccco1 (stereo not given),0.867,-4.1,4.4,-7.4,37.7*
O=C(CCCOc1ccccc1)N1CCN(c2ccccc2)CC1,-4.33*,-3.8,4.5,-2.9,16.5
COc1ccc(Nc2oc(-c3cccs3)nc2C#N)cc1,-4.36*,-7.2,5.8,-3.4,12.5
COc1ccc(NS(=O)(=O)c2ccc3oc(SC4CCOC4=O)nc3c2)cc1 (stereo not given),1.07,9.2,-9.7,15.4,3.5
N#Cc1nc(-c2cccs2)oc1N1CCN(Cc2ccccc2)CC1,-0.822,0.1,1.1,2.4,14.5
Cc1ccc(CSCCNC(=O)CSCc2ccc([N+](=O)[O-])cc2)cc1,-4.27*,-5.5,7.2,1.8,26.0
CC(CNC(=O)CC(C)(C)C)NC(=O)CC(C)(C)C (stereo not given),-0.134,-0.7,-2.8,x,x
NC(=O)Nc1ccc(F)cc1,0.63,-2.5,1.4,0.2,0.1
c1ccc(Cc2nc3ccccc3n2Cc2ccccc2)cc1,-4.34*,-13.9,12.1,-1.5,18.7
Cc1nc2sccn2c1-c1nc(-c2cc3ccccc3o2)cs1,x,-3.8,3.7,1.2,34.3*
O=C(CSc1nnc(Cc2cccs2)n1-c1ccc(Cl)cc1)NCc1ccc2c(c1)OCO2,-8.48*,6.0,-6.4,-0.8,11.8
O=C(Cn1cnc2c(cnn2-c2ccc(Cl)cc2)c1=O)NCC1CCCO1 (stereo not given),-0.993,-8.8,7.4,-14.7,1.0
COc1cccc(Cn2cnc3c(NS(=O)(=O)c4ccc(Cl)cc4Cl)c(C)c(C)cc32)c1,-3.45*,7.6,-6.5,-10.6,28.2
Cc1cccnc1NC1(C(F)(F)F)N=C(c2ccccc2)NC1=O (stereo not given),-0.0508,0.5,1.5,-4.6,1.2
O=C(O)CCC1OC(=O)C(O)=C1c1ccccc1 (stereo not given),0.144,x,x,x,x
CCCCCc1c(C)nc(N2CCOCC2)[nH]c1=O,0.674,6.9,-9.6,2.6,3.8
CSc1cccc(NC(=O)COc2ccccc2)c1,-3.23,-3.1,3.1,-3.1,5.1
c1ccc(Oc2cccc(OCCCCSc3ncccn3)c2)cc1,-1.69,-1.8,3.9,9.3,10.5
CCCN(CCC)CCCNC(=O)c1cc2cc3ccc(OC)cc3nc2o1,0.107,1.7,-2.1,4.6,40.1*
O=C(NCc1cccs1)C1CCC(CNS(=O)(=O)c2ccc(Br)s2)CC1 (stereo not given),-2.92,-92.3,92.4*,-0.2,3.5
COc1nc(N)c(S(=O)(=O)c2ccccc2C)cc1C#N,-3.88*,-7.4,9.0,22.0,4.4
O=C(COC(=O)CCC(=O)c1cccs1)Nc1cc(S(=O)(=O)N2CCOCC2)ccc1Cl,0.587,-8.0,10.4,-4.1,3.9
COc1ccc(CCNC(=O)c2nnn(-c3ccc4c(c3)OCCO4)c2N)cc1OC,0.0561,-6.8,4.9,-6.8,5.5
Cc1cccc(Nc2ccccc2C(=O)OCC(=O)NCc2ccco2)c1C,-0.77,-14.2,13.9,1.8,16.6
COc1ccc(CNC(=O)C(=O)NCC2OCCN2S(=O)(=O)c2ccc3c(c2)OCCO3)cc1 (stereo not given),-2.65,x,x,x,x
SMILES,Cav32 inh,sEH activator,sEH inhibitor,PostGolgi yeast,PostGolgi ctrl
CCOc1ccc(NS(=O)(=O)c2ccc(NS(=O)(=O)c3ccccc3)cc2)cc1,-0.553,4.8,-5.8,-9.5,1.5
CCN(CC)C(=O)C(=O)N/N=C/c1cccc(Br)c1,-0.849,-9.2,11.3,-0.9,9.8
COc1ccc2[nH]cc(C3N4CC5(C)CN3CC(C)(C4)C5=O)c2c1 (stereo not given),0.247,-5.6,5.9,-9.2,-3.0
CCCCn1nc2cc(C(=O)NC3CCCc4ccccc43)ccc2c1OCC (stereo not given),-0.956,-40.9,42.7,4.7,-3.7
COc1cc(/C=c2\sc3n(c2=O)CCCN=3)ccc1O,0.369,7.5,-8.7,-8.2,7.9
O=C(c1ccccc1NS(=O)(=O)c1ccc(Br)s1)N1CCCC1,-1.8,-8.1,9.3,-1.8,24.0
O=C1C=C(c2ccccc2)C(=O)N1Nc1ccccc1,0.153,3.5,-5.0,103.5*,29.7
N#C/C(=N\Nc1cccc(Cl)c1)C(=O)c1ccccc1,-9.16*,8.4,-7.2,10.8,84.1*
Cc1oc(-c2ccccc2)cc1C(=O)Nc1cccc(C(=O)O)c1,-0.0641,-1.1,3.6,-1.2,1.8
Cc1ccc(OCc2nc(C#N)c(N3CCN(Cc4ccccc4)CC3)o2)cc1,-5.89*,x,x,-6.2,27.1
CN(CCOc1ccccc1)c1ccc(S(=O)(=O)N2CCCCC2)cn1,-7.6*,3.2,-1.9,-2.2,12.7
CCOC(=O)c1nc(N2CCN(C(=O)OCC)CC2)c2c3c(sc2n1)CCCC3,0.104,18.4,-21.3,6.5,37.3*
COCCOC(=O)C(C#N)c1nc2ccccc2nc1N1CCN(Cc2ccccc2)CC1 (stereo not given),-3.74,x,x,11.2,4.5
C=C(C)c1cccc(C(C)(C)NC(=O)N2CCN(CC)CC2)c1,1.17,-4.1,8.9,6.0,-0.5
N#Cc1nc(COc2cccc(Cl)c2)oc1N1CCCC1,-2.97,0.0,-1.6,17.0,27.9
CC(C)Sc1nc(N2CCOCC2)c2c3c(sc2n1)COC(C)(C)C3,-3.82,-5.5,9.3,-2.7,43.5*
O=C(NCc1ccco1)c1cnn2c1NC(c1ccc(Br)cc1)CC2C(F)(F)F (stereo not given),-4.52,9.3,-10.0,-3.2,37.5*
CC(C)CCN1C(=O)c2ccccc2C1C(=O)NCc1cccnc1 (stereo not given),1.02,-7.1,4.5,6.2,-3.2
Cc1ccc(Cl)cc1N1CCN(Cc2nnnn2Cc2ccco2)CC1,-6.66*,2.5,-2.2,3.7,38.3*
CC(=O)Nc1ccc(C(=S)NCc2ccco2)cc1,x,-6.6,7.9,12.0,-7.0
Cc1onc(-c2ccccc2Cl)c1C(=O)OCC(=O)N1CCCc2ccccc21,-7.4*,x,x,-2.4,4.3
CCCC(=O)Nc1nc(C)c(-c2csc(Nc3ccc(Cl)cc3)n2)s1,-0.423,-8.5,13.6,23.4,55.7*
O=C1c2ccsc2SCCN1Cc1ccc(Cl)cc1Cl,-4.58*,1.2,-4.0,-8.0,5.2
COc1cccc(-n2c(=O)[nH]cc(C(=O)Nc3ccc(NC(C)=O)cc3)c2=O)c1,-0.00855,1.9,1.6,-4.7,-2.2
CCCCCCSC1=C(C#N)C(c2ccccc2)CC(=O)N1 (stereo not given),-0.0996,x,x,35.8*,56.6*
COc1ccc2cc3cc(C(=O)NCCN4CCc5ccccc5C4)oc3nc2c1,-2.34,-2.7,3.7,5.8,66.4*
N#CCCSc1nc(N2CCOCC2)c2c(c1C#N)CCCC2,x,1.5,2.1,8.6,16.5
Cc1cc(C)c(NC(=O)COc2ccccc2C(=O)Nc2ccc3c(c2)oc2ccccc23)c(C)c1,0.0484,-3.1,-0.4,-7.4,-5.3
C=CCn1c(SCC(=O)c2ccc(Br)cc2)nnc1C(CC(C)C)NC(=O)c1cccs1 (stereo not given),-1.16,2.9,-1.5,3.3,26.4
